Reference: the supplement of paper PMC12067093, “Discovery and optimisation of a covalent ligand for TRIM25 and its application to targeted protein ubiquitination” (Chemical Science, 2025)
The full data set covers some 21,000 targets. This sample favours those with the largest changes.

Compound: CC1Cc2ccccc2N1C(=O)C1CCCN(C1)C(=O)CCl (mixture of isomers) [TRIM25 ligand 11 (diastereomer mixture)]
Assay: probe-labelled cysteine peptide fold change vs DMSO (competition) (log2 fold change); higher = less target engagement (more negative = stronger competition)
Details: THP-1, incubation time: 4 h
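Also: competitive chemoproteomic profiling in live THP-1 cells with an iodoacetamide desthiobiotin (IA-DTB) probe, comparing probe-labelled peptide intensities in compound-treated cells against DMSO-treated controls.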

Sequence of UniProt Q8N1G0 (Q8N1G0 whole entry, looked up): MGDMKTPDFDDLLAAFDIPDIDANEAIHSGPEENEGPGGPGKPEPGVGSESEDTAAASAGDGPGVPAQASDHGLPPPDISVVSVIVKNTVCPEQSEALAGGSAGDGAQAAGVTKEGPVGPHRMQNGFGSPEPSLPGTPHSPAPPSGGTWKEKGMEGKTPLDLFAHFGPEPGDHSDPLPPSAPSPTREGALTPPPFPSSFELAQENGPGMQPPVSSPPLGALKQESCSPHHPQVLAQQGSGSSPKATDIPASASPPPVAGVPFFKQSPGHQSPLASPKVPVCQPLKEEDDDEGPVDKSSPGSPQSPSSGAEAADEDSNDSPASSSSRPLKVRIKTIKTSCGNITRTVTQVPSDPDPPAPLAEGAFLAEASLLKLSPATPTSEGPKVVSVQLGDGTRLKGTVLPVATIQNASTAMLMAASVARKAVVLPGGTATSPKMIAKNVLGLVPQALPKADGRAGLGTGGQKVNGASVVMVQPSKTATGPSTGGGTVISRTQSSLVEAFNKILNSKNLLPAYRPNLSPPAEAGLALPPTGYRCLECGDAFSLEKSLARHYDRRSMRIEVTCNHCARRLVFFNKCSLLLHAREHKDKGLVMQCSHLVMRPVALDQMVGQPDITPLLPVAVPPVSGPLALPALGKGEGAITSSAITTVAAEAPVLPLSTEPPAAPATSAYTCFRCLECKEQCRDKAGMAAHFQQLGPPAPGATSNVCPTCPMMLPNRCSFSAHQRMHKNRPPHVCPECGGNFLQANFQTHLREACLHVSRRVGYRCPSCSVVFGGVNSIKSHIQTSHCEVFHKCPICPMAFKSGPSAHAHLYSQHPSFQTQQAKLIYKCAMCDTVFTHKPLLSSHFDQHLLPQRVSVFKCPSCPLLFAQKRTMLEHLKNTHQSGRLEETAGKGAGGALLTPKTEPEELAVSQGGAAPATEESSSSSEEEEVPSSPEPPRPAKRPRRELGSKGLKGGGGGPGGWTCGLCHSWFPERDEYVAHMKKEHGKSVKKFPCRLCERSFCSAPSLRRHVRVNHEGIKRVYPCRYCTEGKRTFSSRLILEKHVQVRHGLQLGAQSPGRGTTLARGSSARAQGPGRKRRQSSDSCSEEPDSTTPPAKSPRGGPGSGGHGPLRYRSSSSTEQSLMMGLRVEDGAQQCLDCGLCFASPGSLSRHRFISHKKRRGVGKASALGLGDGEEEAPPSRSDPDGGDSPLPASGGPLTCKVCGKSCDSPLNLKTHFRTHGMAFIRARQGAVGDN
Sequence of UniProt Q5T4F4 (Q5T4F4 whole entry): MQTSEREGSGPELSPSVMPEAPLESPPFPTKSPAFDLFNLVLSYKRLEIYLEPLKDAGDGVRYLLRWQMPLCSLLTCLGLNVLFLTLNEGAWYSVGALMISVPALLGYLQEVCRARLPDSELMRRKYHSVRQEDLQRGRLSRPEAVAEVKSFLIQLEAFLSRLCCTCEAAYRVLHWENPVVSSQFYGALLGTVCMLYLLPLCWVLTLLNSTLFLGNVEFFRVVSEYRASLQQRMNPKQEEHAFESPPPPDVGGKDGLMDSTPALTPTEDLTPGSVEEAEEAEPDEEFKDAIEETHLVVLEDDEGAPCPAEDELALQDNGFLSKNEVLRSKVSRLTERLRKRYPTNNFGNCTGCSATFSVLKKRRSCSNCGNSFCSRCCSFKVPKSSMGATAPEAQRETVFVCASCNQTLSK
Sequence of UniProt Q9NUD5 (Q9NUD5 whole entry, looked up): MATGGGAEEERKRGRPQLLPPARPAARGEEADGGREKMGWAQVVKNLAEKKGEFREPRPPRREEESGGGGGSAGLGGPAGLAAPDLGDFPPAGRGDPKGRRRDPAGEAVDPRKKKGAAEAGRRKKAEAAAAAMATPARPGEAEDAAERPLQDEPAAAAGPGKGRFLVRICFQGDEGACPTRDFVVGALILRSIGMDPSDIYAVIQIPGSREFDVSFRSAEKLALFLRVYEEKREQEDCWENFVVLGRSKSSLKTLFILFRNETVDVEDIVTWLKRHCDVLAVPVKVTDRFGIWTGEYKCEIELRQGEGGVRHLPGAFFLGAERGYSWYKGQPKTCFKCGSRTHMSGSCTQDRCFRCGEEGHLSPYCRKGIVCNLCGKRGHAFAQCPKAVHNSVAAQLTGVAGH
Sequence of UniProt O95365 (O95365 whole entry, looked up): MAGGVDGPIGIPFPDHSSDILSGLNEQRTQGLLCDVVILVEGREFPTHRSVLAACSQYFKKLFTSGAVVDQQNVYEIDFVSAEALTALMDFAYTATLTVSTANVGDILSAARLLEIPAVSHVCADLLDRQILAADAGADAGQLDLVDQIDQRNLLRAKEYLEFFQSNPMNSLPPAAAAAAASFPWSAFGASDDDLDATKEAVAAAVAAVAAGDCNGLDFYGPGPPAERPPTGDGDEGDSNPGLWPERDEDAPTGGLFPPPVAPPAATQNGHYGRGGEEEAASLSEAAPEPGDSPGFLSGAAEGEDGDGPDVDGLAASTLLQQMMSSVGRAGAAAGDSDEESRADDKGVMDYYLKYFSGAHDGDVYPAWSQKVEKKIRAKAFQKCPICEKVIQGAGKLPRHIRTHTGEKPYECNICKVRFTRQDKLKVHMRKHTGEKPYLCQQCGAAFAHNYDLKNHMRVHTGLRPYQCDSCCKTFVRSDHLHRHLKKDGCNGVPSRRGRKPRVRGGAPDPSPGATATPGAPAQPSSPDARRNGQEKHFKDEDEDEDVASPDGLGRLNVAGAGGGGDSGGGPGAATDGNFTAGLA
Sequence of UniProt Q04917 (Q04917 whole entry, looked up): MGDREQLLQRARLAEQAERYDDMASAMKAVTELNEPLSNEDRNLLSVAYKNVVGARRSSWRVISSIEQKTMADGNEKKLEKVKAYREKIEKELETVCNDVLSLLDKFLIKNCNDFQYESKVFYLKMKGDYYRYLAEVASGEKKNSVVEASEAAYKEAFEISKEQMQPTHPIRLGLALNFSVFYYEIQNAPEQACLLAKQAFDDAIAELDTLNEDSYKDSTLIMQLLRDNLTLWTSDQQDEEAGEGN
Sequence of UniProt Q9ULU4 (Q9ULU4 whole entry, looked up): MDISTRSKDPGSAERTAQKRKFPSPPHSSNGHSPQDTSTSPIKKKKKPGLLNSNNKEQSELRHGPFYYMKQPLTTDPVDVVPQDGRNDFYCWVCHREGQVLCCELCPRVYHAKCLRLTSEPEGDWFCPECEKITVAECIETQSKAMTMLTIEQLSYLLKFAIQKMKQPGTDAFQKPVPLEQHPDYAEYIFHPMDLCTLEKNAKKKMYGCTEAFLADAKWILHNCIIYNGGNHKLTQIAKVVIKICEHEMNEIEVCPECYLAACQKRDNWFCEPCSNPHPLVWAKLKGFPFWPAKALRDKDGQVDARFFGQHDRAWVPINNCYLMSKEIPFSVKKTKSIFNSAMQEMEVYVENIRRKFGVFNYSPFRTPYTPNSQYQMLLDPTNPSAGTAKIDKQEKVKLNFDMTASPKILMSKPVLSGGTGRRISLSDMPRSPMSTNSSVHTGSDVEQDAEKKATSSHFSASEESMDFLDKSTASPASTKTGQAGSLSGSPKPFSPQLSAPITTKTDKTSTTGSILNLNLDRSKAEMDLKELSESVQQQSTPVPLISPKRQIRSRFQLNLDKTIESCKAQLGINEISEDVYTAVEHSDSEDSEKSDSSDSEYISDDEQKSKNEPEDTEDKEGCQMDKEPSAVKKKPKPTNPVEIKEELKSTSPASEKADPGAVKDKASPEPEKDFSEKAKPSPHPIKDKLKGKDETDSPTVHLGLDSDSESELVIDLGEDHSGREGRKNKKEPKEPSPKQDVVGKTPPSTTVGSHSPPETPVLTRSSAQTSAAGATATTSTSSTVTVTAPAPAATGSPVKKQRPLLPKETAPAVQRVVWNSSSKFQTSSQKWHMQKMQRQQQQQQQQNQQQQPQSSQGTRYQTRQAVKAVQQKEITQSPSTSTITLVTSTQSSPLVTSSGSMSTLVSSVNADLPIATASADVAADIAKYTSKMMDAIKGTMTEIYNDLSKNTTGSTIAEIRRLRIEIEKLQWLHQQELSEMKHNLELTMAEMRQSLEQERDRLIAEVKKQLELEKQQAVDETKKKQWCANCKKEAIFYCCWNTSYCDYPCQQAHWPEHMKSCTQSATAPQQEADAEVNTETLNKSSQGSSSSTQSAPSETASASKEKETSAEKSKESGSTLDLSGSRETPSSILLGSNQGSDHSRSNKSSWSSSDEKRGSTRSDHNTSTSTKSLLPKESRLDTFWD
Sequence of UniProt O43670 (O43670 whole entry, looked up): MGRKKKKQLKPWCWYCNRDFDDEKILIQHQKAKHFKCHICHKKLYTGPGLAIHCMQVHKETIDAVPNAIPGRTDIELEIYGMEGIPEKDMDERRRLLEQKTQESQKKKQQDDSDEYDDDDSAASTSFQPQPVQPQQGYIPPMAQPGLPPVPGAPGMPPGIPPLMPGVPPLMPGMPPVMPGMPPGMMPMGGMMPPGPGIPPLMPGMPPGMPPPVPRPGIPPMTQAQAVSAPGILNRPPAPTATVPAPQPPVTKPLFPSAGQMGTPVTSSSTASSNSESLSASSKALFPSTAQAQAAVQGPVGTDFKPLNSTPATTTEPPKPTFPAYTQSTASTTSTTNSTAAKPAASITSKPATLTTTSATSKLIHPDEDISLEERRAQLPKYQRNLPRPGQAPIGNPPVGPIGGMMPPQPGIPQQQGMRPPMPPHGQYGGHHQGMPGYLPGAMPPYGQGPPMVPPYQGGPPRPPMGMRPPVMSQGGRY
Sequence of UniProt Q8TCF1 (Q8TCF1 whole entry, looked up): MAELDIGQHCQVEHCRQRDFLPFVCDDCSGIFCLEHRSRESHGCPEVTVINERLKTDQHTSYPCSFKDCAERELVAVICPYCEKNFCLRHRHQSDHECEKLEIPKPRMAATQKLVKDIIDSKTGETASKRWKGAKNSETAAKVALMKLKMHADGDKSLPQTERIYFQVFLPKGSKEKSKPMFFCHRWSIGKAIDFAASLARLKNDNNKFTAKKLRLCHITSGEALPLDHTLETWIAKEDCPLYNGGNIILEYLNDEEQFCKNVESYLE

Target	probe-labelled cysteine peptide fold change (10 µM)	probe-labelled cysteine peptide fold change (50 µM)
ZNFX1_Q9P2E3_1416_CGHVEGLLYGGLLVK (UniProt Q9P2E3)	-0.0464	-0.153
XRN2_Q9H0D6_296_GKHDELADSLPCAEGEFIFLR (UniProt Q9H0D6)	0.0997	-0.0177
ZBTB7A_O95365_34_TQGLLCDVVILVEGR (UniProt O95365)	0.149	-0.0545
ZFYVE27_Q5T4F4_353_RYPTNNFGNCTGCSATFSVLK (UniProt Q5T4F4)	-0.247	-0.0647
XRN2_Q9H0D6_296_HDELADSLPCAEGEFIFLR (UniProt Q9H0D6)	0.409	-0.0107
ZMYND8_Q9ULU4_106_EGQVLCCELCPR (UniProt Q9ULU4)	0.247	0.0715
XRN2_Q9H0D6_736_FSLDEEAILPDQIVCSPVPMLR (UniProt Q9H0D6)	0.234	0.0197
ZNF691_Q5VV52_230_THLEPAPYICCECGK (UniProt Q5VV52)	-0.272	-0.8
YES1_P07947_42_YRPENTPEPVSTSVSHYGAEPTTVSPCPSSSAK (UniProt P07947)	-0.0245	-0.239
ZW10_O43264_650_LGIVWQDVLPVNIYCK (UniProt O43264)	0.0783	0.0695
ZNF417_Q8TAU3_56_DVMLENLALISSLGCWCGSK<|>ZNF587_Q96SQ5_56_DVMLENLALISSLGCWCGSK (UniProt Q96SQ5+Q8TAU3)	0.112	0.104
ZNF207_O43670_54_KLYTGPGLAIHCMQVHK (UniProt O43670)	-0.6	-0.388
ZW10_O43264_568_LAPILCDGTATFVDLVPGFR (UniProt O43264)	0.117	0.00333
ZCCHC3_Q9NUD5_238_REQEDCWENFVVLGR (UniProt Q9NUD5)	0.192	0.112
ZNF316_A6NFI3_861_CADCGR (UniProt A6NFI3)	0.139	0.163
ZW10_O43264_588_LGTECFLAQMR (UniProt O43264)	0.647	0.508
XRN1_Q8IZH2_16_YPCLSEVVK (UniProt Q8IZH2)	0.0639	0.0149
YWHAH_Q04917_97_ELETVCNDVLSLLDK (UniProt Q04917)	-0.1	-0.178
ZNF687_Q8N1G0_576_CSLLLHAR (UniProt Q8N1G0)	0.101	0.0491
ZFAND1_Q8TCF1_64_LKTDQHTSYPCSFK (UniProt Q8TCF1)	-0.0624	-0.388
YES1_P07947_255_LTTVCPTVKPQTQGLAK (UniProt P07947)	-0.0129	-0.34
ZNF710_Q8N1W2_91_ALEEPAEEEVLEVEAACEK (UniProt Q8N1W2)	0.158	-0.171
ZNF280D_Q6N043_323_CFSCLK (UniProt Q6N043)	0.0838	0.233
